Test systems include SK-MEL-2 melanoma; EKVX NSCLC; SN12C renal; UO-31 renal; TK-10 renal; ACHN renal; CAKI-1 renal; A498 renal; CCRF-CEM leukemia; MOLT-4 leukemia; RPMI-8226 leukemia; OVCAR-8 ovarian; OVCAR-5 ovarian; OVCAR-4 ovarian; SK-OV-3 ovarian; IGROV1 ovarian; OVCAR-3 ovarian; HS 578T breast; NCI/ADR-RES ovarian.
Holding throughout (assay): NCI-60 one-dose screen, 48 h (100 = growth as untreated, 0 = no growth, -100 = all killed)
Details in all cases: 10 µM unless noted

About 83,000 compounds went through this panel and 20% of them were active in at least one assay; those are over-represented in the sample as a whole.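 The endpoint reported here, percent growth, reads 100 for growth as untreated, 0 for no net growth and -100 for all cells dead.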 Unmarked numbers belong to inactive results. Calls of active or inactive are those of the source. How the source made its calls: active means growth percent below 10; inactive means the rest.

In the case of `O=C(S)CNC(=O)c1ccccc1`, the growth is 101% in the assay on SK-MEL-2 melanoma; 95.8% in the assay with EKVX NSCLC; 95.6% with SN12C renal; 76.5% with UO-31 renal; 91.6% with TK-10 renal; 103% in the assay with ACHN renal. In addition, the growth with CAKI-1 renal was 90.7%; with A498 renal, 83.5%; in the assay on CCRF-CEM leukemia, 89.9%; with MOLT-4 leukemia, 87.7%; in the assay with RPMI-8226 leukemia, 94.5%; with OVCAR-8 ovarian, 101%. The growth is 93.1% in the assay on OVCAR-5 ovarian; 110% with OVCAR-4 ovarian; 89.4% in the assay with SK-OV-3 ovarian; 105% in the assay with IGROV1 ovarian; 101% with OVCAR-3 ovarian; 79.5% in the assay on HS 578T breast. Moreover, in the assay on NCI/ADR-RES ovarian, the growth was 96.5%.
For the compound `Cc1ccc(-c2nc(SCC(=O)Nc3nc(-c4ccc(Cl)cc4)cs3)[nH]c(=O)c2C#N)cc1`, the growth was 82.9% in the assay on SK-MEL-2 melanoma; 101% in the assay on EKVX NSCLC; 110% in the assay with SN12C renal; 88.4% in the assay with UO-31 renal; 103% in the assay with TK-10 renal; 101% with ACHN renal. The growth in the assay with CAKI-1 renal is 96.1%; with A498 renal it was 85.2%; with CCRF-CEM leukemia it was 103%; in the assay on MOLT-4 leukemia, 90.4%; with RPMI-8226 leukemia, 103%; in the assay with OVCAR-8 ovarian it was 92.3%. Moreover, the growth with OVCAR-5 ovarian was 94.3%; in the assay on OVCAR-4 ovarian it was 111%; in the assay on SK-OV-3 ovarian, 100%; in the assay with IGROV1 ovarian it was 105%; in the assay on OVCAR-3 ovarian, 115%; in the assay with HS 578T breast it was 90.5%. Also, the growth with NCI/ADR-RES ovarian is 109%.
`CCCCC1CCCC12NC(=O)NC2=O` (configuration not stated): the growth with SK-MEL-2 melanoma was 100%; in the assay with EKVX NSCLC it was 107%; with SN12C renal, 96%; with UO-31 renal, 85.1%; in the assay on TK-10 renal, 92.7%; in the assay with ACHN renal it was 99.4%. For the same compound, the growth in the assay with CAKI-1 renal is 107%; with A498 renal, 98.3%; in the assay on CCRF-CEM leukemia it was 101%; in the assay on MOLT-4 leukemia it was 122%; in the assay with RPMI-8226 leukemia it was 101%; with OVCAR-8 ovarian it was 113%. Besides, the growth with OVCAR-5 ovarian was 88.2%; with OVCAR-4 ovarian it was 106%; in the assay with SK-OV-3 ovarian it was 110%; with IGROV1 ovarian it was 88.8%; with OVCAR-3 ovarian, 92.8%; with HS 578T breast, 112%. Also, the growth in the assay on NCI/ADR-RES ovarian was 92.9%.
Take `COc1c(C2CC(=O)Nc3c2c(C)nn3-c2nc3ccccc3[nH]2)cc2c(c1OC)OCO2` (configuration not stated): the growth with SK-MEL-2 melanoma was 29.6%; in the assay on EKVX NSCLC, 58%; in the assay on SN12C renal, 68.8%; in the assay with UO-31 renal, 45.4%; in the assay on TK-10 renal, 66.9%; with ACHN renal, 55.8%. Also, the growth in the assay on CAKI-1 renal is 71.6%; in the assay with A498 renal, 22.6%; with CCRF-CEM leukemia, 11.3%; with MOLT-4 leukemia, -12.7% (active); with RPMI-8226 leukemia, 53.6%; in the assay on OVCAR-8 ovarian it was 52%. The growth is 105% with OVCAR-5 ovarian; 83.2% in the assay on OVCAR-4 ovarian; 42% with SK-OV-3 ovarian; 48.8% in the assay on IGROV1 ovarian; 36.1% in the assay with OVCAR-3 ovarian; 28.3% with HS 578T breast. Further, the growth with NCI/ADR-RES ovarian is 39.8%.
On to `COc1cc(C(=O)/C=C/c2ccc(OCCCCCC[P+](c3ccccc3)(c3ccccc3)c3ccccc3)cc2)cc(OC)c1OC`, for which the growth is -67.3% (active) in the assay with SK-MEL-2 melanoma; -9.14% (active) with EKVX NSCLC; -63.8% (active) with SN12C renal; 1.6% (active) in the assay on UO-31 renal; -72% (active) with TK-10 renal; -44.5% (active) with ACHN renal. Besides, the growth in the assay on CAKI-1 renal was 13.2%; in the assay on A498 renal it was -42% (active); with CCRF-CEM leukemia, 20.3%; with MOLT-4 leukemia it was 14%; in the assay with RPMI-8226 leukemia, 0.339% (active); in the assay with OVCAR-8 ovarian, -45.5% (active). In addition, the growth in the assay with OVCAR-5 ovarian was -13% (active); in the assay on OVCAR-4 ovarian, 10.1%; with SK-OV-3 ovarian it was -35.9% (active); in the assay with IGROV1 ovarian, -60.2% (active); in the assay with OVCAR-3 ovarian, -48% (active); with HS 578T breast, -6.89% (active). Also, the growth in the assay with NCI/ADR-RES ovarian was 74.4%.
`CSc1ncccc1C(=O)OCC(=O)Nc1oc(C)c2c(C)n[nH]c(=O)c12`: the growth was 92.5% with SK-MEL-2 melanoma; 71% in the assay on EKVX NSCLC; 103% in the assay on SN12C renal; 91.7% in the assay on UO-31 renal; 102% with TK-10 renal; 106% with ACHN renal. Further, the growth in the assay on CAKI-1 renal is 112%; with A498 renal it was 116%; in the assay on CCRF-CEM leukemia, 79%; in the assay on MOLT-4 leukemia it was 99.4%; with RPMI-8226 leukemia, 72.8%; in the assay on OVCAR-8 ovarian it was 98.6%. Also, the growth is 94.3% in the assay with OVCAR-5 ovarian; 104% with OVCAR-4 ovarian; 96% in the assay with SK-OV-3 ovarian; -4.78% (active) in the assay with IGROV1 ovarian; 106% in the assay with OVCAR-3 ovarian; 104% with HS 578T breast. Moreover, the growth with NCI/ADR-RES ovarian is 102%.
For `COc1ccc(C(=O)C(C)C)c2ccccc12`, the growth in the assay with SK-MEL-2 melanoma was 97.9%; in the assay with EKVX NSCLC, 94.7%; with SN12C renal, 109%; with UO-31 renal it was 90.8%; in the assay on TK-10 renal, 90.5%; with ACHN renal it was 100%. Moreover, the growth is 97.9% in the assay with CAKI-1 renal; 99% in the assay with A498 renal; -25.6% (active) with CCRF-CEM leukemia; 97.2% in the assay on MOLT-4 leukemia; 82.5% in the assay with RPMI-8226 leukemia; 126% in the assay with OVCAR-8 ovarian. The growth in the assay on OVCAR-5 ovarian was 98%; in the assay on OVCAR-4 ovarian it was 108%; in the assay with SK-OV-3 ovarian it was 107%; in the assay with IGROV1 ovarian it was 128%; with OVCAR-3 ovarian it was 120%; in the assay on HS 578T breast it was 90.8%. For the same compound, the growth in the assay with NCI/ADR-RES ovarian is 107%.
For the compound `COc1ccc(-c2[nH]ncc2-c2cc3c(c(OC)c2)OCC(=O)N3)cc1`, the growth in the assay on SK-MEL-2 melanoma was 9.07% (active); in the assay with EKVX NSCLC, 38.7%; with SN12C renal it was 35.8%; in the assay with UO-31 renal it was 36.4%; with TK-10 renal it was 1.85% (active); with ACHN renal it was 36.7%. The growth was 26% in the assay with CAKI-1 renal; -21% (active) in the assay on A498 renal; 23.2% in the assay on CCRF-CEM leukemia; 31.9% in the assay on MOLT-4 leukemia; 29.3% in the assay with RPMI-8226 leukemia; 23.5% with OVCAR-8 ovarian. In addition, the growth is 36.7% with OVCAR-5 ovarian; 54.4% with OVCAR-4 ovarian; 19.8% in the assay on SK-OV-3 ovarian; 38.2% in the assay with IGROV1 ovarian; -4.58% (active) in the assay on OVCAR-3 ovarian; -2.19% (active) with HS 578T breast. For the same compound, in the assay with NCI/ADR-RES ovarian, the growth is 29.7%.

These data come from PubChem BioAssay (NCI).
